# Source: the supplement of paper PMC6555819
# Test system: RARg:RXRa (NR concentration 270 nM, RXRa partner concentration 90 nM)
# Assay: PBM binding z-score (relative to random genomic background probes); higher = stronger binding; sequences stand for … in GC…GCGATTGACAGCGTAGAATGAAGG
# In short: (§1)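 Each nuclear receptor dimer, without ligand, was incubated for 1 h on custom Agilent 4×180K protein-binding microarrays. Binding was detected with antibodies against each partner (one per run), and scanned fluorescence was regression-normalized. The binding z-scores are referenced to random human genomic background probes.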
row,Sequence,PBM binding z-score
1,CTCGAAAGGTCGTGCTCAGGTGAGTATCCCAAAC,5.08
2,CCTATTAGTTGACCATAAGCGCAACCGAAGCTCG,0.621
3,TCGATTAGTTGATTAGGGCAACCGAAACAGCGGA,0.102
4,TCTTGTAGATCAAGCAAGTTAAGAAAGCCTGAGT,-0.21
5,TCGAGTAGGTTAGTCAGGGCATTCAGCCAACATA,-0.14
6,CGTCCAAGGTCAATGCTAAGTCAGTGAAAGCATT,5.54
7,ATCTCTAGGTAAGACTCAGTTCATTGAAGAACGC,0.375
8,CTACCAAGGTGAACAAGGTCGTTGACTACTATTC,2.17
9,ATCTCTAGGTAAACTTCAGTGAAAGATCGATAGA,0.307
10,ACTAGTTGGTCTGCTGAGGTCACACACAATTCGG,3.33
11,AATACAGGGACACTAGGCCAGAGTAGGTACGAAT,0.347
12,CCTCGGAGGACAGAATGTCAGAGCTGTCCGCTTT,-0.321
13,CAAATTAGGTCACAGAGGTCAAAGTCCGTGCGTA,7.24
14,CTCGAAAGGTCGGTTGAGCTGAGTATACGGATAA,2.09
15,TCTATTAGCTGAAGGGCAACCGACGAGTCCGTTT,0.404
16,TCGAGTAGGTTACTCGGGGCATTCAGCCAACATA,0.206
17,CCTGCTCGGTCATGGTCAGCTAATCTACAGTATG,1.91
18,AGTCAAAGTTCAGGCCGAGGTAACGTAAAGCACG,5.07
19,GATACAGCGTCAGCTAGAGGCCAGAGTATGGAAA,-0.0653
20,ATATGTAGGTTACATCCGGGTCATTCCGGCTATG,3.56

row,Sequence,PBM binding z-score
1,TCATATAGGTAACGGTGAAAGTCGAACGATATGA,0.474
2,CCTACTCGGCCATCAGGTCATTGATATCAACGTT,2.43
3,AGAACGAGGGCAATGAGTTGGTAGCACGGGTGGC,0.857
4,TCATATAGGAAAAAGGTGAAAGTCGGTGTGGTAA,0.803
5,GCCGCTAGGTCAGGTTGGTCAGCTAACGGGTACG,2.62
6,CAAACTAGGTCACAGAGCTCAAAGTCCGTGCGTA,4.37
7,TTTATTAGTTGAAGGGCAACCGACGAGTCCGTTT,0.781
8,CCTACTGGTCCATTCAGAGGTCATTGATCATATG,3.66
9,TCATATAGGTAAAGAGGTGAAAGTCCGTAAGTTA,1.37
10,ATCTCTAGGTAAAGTTCAGTGCAAGATCGATAGA,2.49
11,TTACCAAGGTGAAGGGCGTTGATCCCTCTGTAGA,0.413
12,CTCGAAAGGTCGGTTGAGGTGAGTATCCGGATAA,2.82
13,GGAACGAGGGCATTCGAGTAGATAGCATGGCGAT,0.96
14,ACTTACCGGTCAACGAGGTTATAGCACGCGTATA,3.45
15,ACTAGTTGGTCAGATGAGGTCACACACAATTCGG,3.94
16,AAAGACAGGTGAGTGAAGGTAACTCAGCTGGACG,0.293
17,AGTCAAAGTTCATCTAGGTGACGTAAGATATGCT,5.42
18,CCTGCTAGGTCATGGTCAGCTAATCTACAGTATG,4.01
19,ATATGTAGGTTATTGGGTCATTCAGTTTGCGCAT,3.09
20,TCTTGTAGATCAACAGGAGCTTAAGAAAGATCGA,0.118

# Test system: RARg homodimer (NR concentration 270 nM)
# Assay: as above
# In short: as §1
row,Sequence,PBM binding z-score
1,CTCGAAAGGTCGTGCTCAGGTGAGTATCCCAAAC,3.47
2,CCTATTAGTTGACCATAAGCGCAACCGAAGCTCG,0.455
3,TCGATTAGTTGATTAGGGCAACCGAAACAGCGGA,0.329
4,TCTTGTAGATCAAGCAAGTTAAGAAAGCCTGAGT,-0.386
5,TCGAGTAGGTTAGTCAGGGCATTCAGCCAACATA,0.189
6,CGTCCAAGGTCAATGCTAAGTCAGTGAAAGCATT,6.06
7,ATCTCTAGGTAAGACTCAGTTCATTGAAGAACGC,0.586
8,CTACCAAGGTGAACAAGGTCGTTGACTACTATTC,1.67
9,ATCTCTAGGTAAACTTCAGTGAAAGATCGATAGA,0.513
10,ACTAGTTGGTCTGCTGAGGTCACACACAATTCGG,2.94
11,AATACAGGGACACTAGGCCAGAGTAGGTACGAAT,0.984
12,CCTCGGAGGACAGAATGTCAGAGCTGTCCGCTTT,0.175
13,CAAATTAGGTCACAGAGGTCAAAGTCCGTGCGTA,7.81
14,CTCGAAAGGTCGGTTGAGCTGAGTATACGGATAA,2.29
15,TCTATTAGCTGAAGGGCAACCGACGAGTCCGTTT,0.211
16,TCGAGTAGGTTACTCGGGGCATTCAGCCAACATA,0.191
17,CCTGCTCGGTCATGGTCAGCTAATCTACAGTATG,2.66
18,AGTCAAAGTTCAGGCCGAGGTAACGTAAAGCACG,4.99
19,GATACAGCGTCAGCTAGAGGCCAGAGTATGGAAA,0.0489
20,ATATGTAGGTTACATCCGGGTCATTCCGGCTATG,2.07

row,Sequence,PBM binding z-score
1,TCATATAGGTAACGGTGAAAGTCGAACGATATGA,0.423
2,CCTACTCGGCCATCAGGTCATTGATATCAACGTT,2.51
3,AGAACGAGGGCAATGAGTTGGTAGCACGGGTGGC,1.09
4,TCATATAGGAAAAAGGTGAAAGTCGGTGTGGTAA,0.339
5,GCCGCTAGGTCAGGTTGGTCAGCTAACGGGTACG,3.67
6,CAAACTAGGTCACAGAGCTCAAAGTCCGTGCGTA,4.81
7,TTTATTAGTTGAAGGGCAACCGACGAGTCCGTTT,0.783
8,CCTACTGGTCCATTCAGAGGTCATTGATCATATG,2.62
9,TCATATAGGTAAAGAGGTGAAAGTCCGTAAGTTA,0.762
10,ATCTCTAGGTAAAGTTCAGTGCAAGATCGATAGA,2.87
11,TTACCAAGGTGAAGGGCGTTGATCCCTCTGTAGA,0.407
12,CTCGAAAGGTCGGTTGAGGTGAGTATCCGGATAA,2.94
13,GGAACGAGGGCATTCGAGTAGATAGCATGGCGAT,1.23
14,ACTTACCGGTCAACGAGGTTATAGCACGCGTATA,3.85
15,ACTAGTTGGTCAGATGAGGTCACACACAATTCGG,3.9
16,AAAGACAGGTGAGTGAAGGTAACTCAGCTGGACG,0.488
17,AGTCAAAGTTCATCTAGGTGACGTAAGATATGCT,5.9
18,CCTGCTAGGTCATGGTCAGCTAATCTACAGTATG,4.52
19,ATATGTAGGTTATTGGGTCATTCAGTTTGCGCAT,2.45
20,TCTTGTAGATCAACAGGAGCTTAAGAAAGATCGA,-0.187
